Experimental findings from PubChem BioAssay (NCATS) are described below.

A short description of assay [1]: Quantitative High-Throughput drug screen in 47 multiple myeloma cell lines against the NCATS MIPE library collection: Delta47_JCRB cell viability assay (AID 1918925; note: nearly all actives have a fitted effect of over 45% in size). The method in brief:
(§1)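 Primary qHTS used for cherry-picking: cells at 500/well, library compounds for 48 h (37C, 5% CO2), luminescent ATP assay.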

Assay [2] in a line: Quantitative High-Throughput drug screen in 47 multiple myeloma cell lines against the NCATS MIPE library collection: EJM_DSMZ cell viability assay (AID 1918926; note: nearly all actives have a fitted effect of over 30% in size). Summed up:
as §1

Assay [3] in a line: Quantitative High-Throughput drug screen in 47 multiple myeloma cell lines against the NCATS MIPE library collection: AMO1_DSMZ cell viability assay (AID 1918927; note: nearly all actives have a fitted effect of over 30% in size). The method in brief: as §1
Assay [4] can be described thus: Quantitative High-Throughput drug screen in 47 multiple myeloma cell lines against the NCATS MIPE library collection: ARP1_JJKsccF8 cell viability assay (AID 1918928; note: nearly all actives have a fitted effect of over 40% in size). Summed up: (§2)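 Myeloma cells, 500 per well, were exposed to MIPE 4.0 drugs by pin transfer for 48 h at 37 °C, 5% CO2. Viability was read as ATP luminescence with CellTiter-Glo, normalised to DMSO-only (100%) and medium-only (0%) wells.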

The nature of assay [5]: Quantitative High-Throughput drug screen in 47 multiple myeloma cell lines against the NCATS MIPE library collection: ARD_JJKsccE7 cell viability assay (AID 1918929). Summed up: as §1
Assay [6] in a line: Quantitative High-Throughput drug screen in 47 multiple myeloma cell lines against the NCATS MIPE library collection: Karpas620_DSMZ cell viability assay (AID 1918959). Note: nearly all actives have a fitted effect of over 30% in size. The method in brief: (§3)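 Viability readout: CellTiter-Glo luminescence following 5 min room-temperature incubation with reagent. Prior exposure: 48 h, 37C, humidified 5% CO2, 500 cells per well.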
Assay [7] is described as follows: Quantitative High-Throughput drug screen in 47 multiple myeloma cell lines against the NCATS MIPE library collection: KMM1_JCRB cell viability assay (AID 1918960). Note: nearly all actives have a fitted effect of over 30% in size. Summed up: as §2
Assay [8] is described as follows: Quantitative High-Throughput drug screen in 47 multiple myeloma cell lines against the NCATS MIPE library collection: Karpas417_ECACC cell viability assay (AID 1918961). The conditions noted are these: Karpas417 myeloma viability, CellTiter-Glo ATP luminescence, 48 h; viability (% of DMSO): at 45.8 µM (top of the series). The method in brief: (§4)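 Approved and investigational drugs from MIPE 4.0 were added by pin tool to 500 cells per well. After 48 hours at 37C, ATP-based CellTiter-Glo luminescence indicated remaining viability.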
(In ATP-based viability assays light output follows the ATP content of the culture.)

The nature of assay [9]: Quantitative High-Throughput drug screen in 47 multiple myeloma cell lines against the NCATS MIPE library collection: JIM1_ECACC cell viability assay (AID 1918964). Summed up: as §1
Assay [10] in a line: Quantitative High-Throughput drug screen in 47 multiple myeloma cell lines against the NCATS MIPE library collection: INA6_PLB cell viability assay (AID 1918965; note: nearly all actives have a fitted effect of over 55% in size). Summed up: as §4
Assay [11] in a line: Quantitative High-Throughput drug screen in 47 multiple myeloma cell lines against the NCATS MIPE library collection: H1112_PLB cell viability assay (AID 1918967; note: nearly all actives have a fitted effect of over 30% in size). Summed up:
as §1

A short description of assay [12]: Quantitative High-Throughput drug screen in 47 multiple myeloma cell lines against the NCATS MIPE library collection: Karpas25_ECACC cell viability assay (AID 1918968; note: nearly all actives have a fitted effect of over 35% in size). Summed up:
as §1

A short description of assay [13]: Quantitative High-Throughput drug screen in 47 multiple myeloma cell lines against the NCATS MIPE library collection: KMS27_JCRB cell viability assay (AID 1918970). Note: nearly all actives have a fitted effect of over 30% in size. The conditions noted are these: KMS27 myeloma cells, CellTiter-Glo ATP viability, 48 h; viability (% of DMSO): at 45.8 µM (top of the series). The method in brief: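 Viability inhibition screen, 48 h compound exposure, luminescent ATP read-out.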

A short description of assay [14]: Quantitative High-Throughput drug screen in 47 multiple myeloma cell lines against the NCATS MIPE library collection: KMS12BM_JCRB cell viability assay (AID 1918971). Note: nearly all actives have a fitted effect of over 35% in size. Summed up: as §3
Assay [15] in a line: Quantitative High-Throughput drug screen in 47 multiple myeloma cell lines against the NCATS MIPE library collection: JIM3_ECACC cell viability assay (AID 1918963; note: nearly all actives have a fitted effect of over 35% in size). Summed up: as §3
Assay [16] in a line: Quantitative High-Throughput drug screen in 47 multiple myeloma cell lines against the NCATS MIPE library collection: FR4_PLB cell viability assay (AID 1918924; note: nearly all actives have a fitted effect of over 35% in size). Summed up: as §3
Assay [17] is described as follows: Quantitative High-Throughput drug screen in 47 multiple myeloma cell lines against the NCATS MIPE library collection: KHM11_PLB cell viability assay (AID 1918962). Note: nearly all actives have a fitted effect of over 35% in size. The method in brief:
as §3

Assay [18] in a line: Quantitative High-Throughput drug screen in 47 multiple myeloma cell lines against the NCATS MIPE library collection: JJN3_DSMZ cell viability assay (AID 1918966; note: nearly all actives have a fitted effect of over 50% in size). The method in brief: as §1

The structures appear in SMILES notation. Inconclusive results are not listed. Activity calls are given as the source filed them. Calls come from the whole dose curve; as a rule, active = well fitted curve in the direction sought with a large enough effect; inconclusive = small, poorly fitted or top-dose-only effect, or another doubt; inactive = no such curve, though single readings can be large; an effect the other way counts as inactive or inconclusive.
Potency is the fitted concentration of half-maximal effect.

Consider `OC[C@H]1O[C@@H](O[C@H]2[C@@H](O)[C@@](O)(CO)O[C@@H]2CO)[C@H](O)[C@@H](O)[C@@H]1O`, for which the Potency entry in [1], in assay [2], in [3], in assay [4], in assay [5] and in assay [6] was “inactive” throughout. Further, the Potency result in assay [7], in [8], in [9], in assay [10], in assay [11] and in assay [12] was “inactive” in each case. Also, the Potency result in assay [13] and in assay [14] was “inactive” in each case.

For the compound `O=C(NC[C@H](O)CO)c1ccncc1Nc1ccc(I)cc1F`, the Potency in assay [1] was 11.8 µM (active); in assay [2] it was 18.7 µM (active); in assay [3], 5.26 µM (active); in assay [4], 2.96 µM (active); in [6], 0.0296 µM (active); in [7], 6.62 µM (active). In addition, the Potency in [15] is 14.8 µM (active); in [9] it was 2.35 µM (active); in [10] it was 5.9 µM (active); in [11], 13.2 µM (active); in assay [12], 6.62 µM (active); in assay [13], 1.48 µM (active).

For the compound `CSc1cccc(Nc2ncc3cc(-c4c(Cl)cccc4Cl)c(=O)n(C)c3n2)c1`, the Potency in assay [16] was 0.372 µM (active); in [2], 6.62 µM (active); in assay [4], 1.87 µM (active); in assay [7], 0.059 µM (active); in assay [8], 0.0264 µM (active); in assay [17], 0.0332 µM (active). For the same compound, the Potency in assay [10] is 0.059 µM (active); in assay [18], 3.32 µM (active); in [14], 1.32 µM (active).

`C[C@]12C=CC(=O)C=C1CC[C@@H]1[C@@H]2[C@@H](O)C[C@@]2(C)[C@@H]1CC[C@]2(O)C(=O)CO`: the Potency result in assay [16], in [2], in assay [6], in assay [15], in [11] and in [13] was “inactive” in each case. In addition, the Potency was 0.209 µM (active) in [7], 5.9 µM (active) in [10], 0.296 µM (active) in [12] and 11.8 µM (active) in assay [14].

Take `CCC(=C(CC)c1ccc(O)cc1)c1ccc(O)cc1`: the Potency in assay [16] was 8.33 µM (active); in [4], 18.7 µM (active); in [6], 16.6 µM (active); in [7], 18.7 µM (active); in assay [9], 16.6 µM (active); in assay [18], 9.35 µM (active). For the same compound, the Potency was 18.7 µM (active) in assay [11] and 13.2 µM (active) in assay [14]. Moreover, the Potency result in [17] and in [15] was “inactive” in each case.

Turning to `COc1cc2c(cc1OC)CC(=O)N(CCCN(C)C[C@H]1Cc3cc(OC)c(OC)cc31)CC2`, the Potency entry in [16], in [4], in assay [15] and in assay [10] was “inactive” each time. The Potency is 16.6 µM (active) in [5], 3.72 µM (active) in assay [11] and 4.69 µM (active) in assay [12].

As to `CC=C1C2C=C(C)CC1(N)c1ccc(=O)[nH]c1C2` (stereo not drawn), the Potency result in assay [1], in assay [2], in assay [3], in assay [5], in assay [6] and in [7] was “inactive” throughout. Further, the Potency result in [17], in assay [15], in assay [18], in assay [12] and in assay [13] was “inactive” in each case.

For the compound `COc1ccc(C=CC(=O)Nc2ccccc2C(=O)O)cc1OC`, the Potency result in assay [16], in assay [6], in [7], in [17], in [15] and in assay [9] was “inactive” throughout. Also, the Potency entry in assay [11] and in assay [12] was “inactive” in each case. For the same compound, the Potency in [10] is 0.0019 µM (active).

In the case of `CC[C@]1(O)C[C@H]2CN(CCC3=c4ccccc4=N[C]3[C@@](C(=O)OC)(c3cc4c(cc3OC)N(C)[C@H]3[C@@](O)(C(N)=O)[C@H](O)[C@]5(CC)C=CCN6CC[C@]43[C@@H]65)C2)C1`, in [16], the Potency entry is “inactive”. The Potency in assay [3] was 0.833 µM (active); in assay [4] it was 0.0105 µM (active); in assay [5] it was 0.118 µM (active); in assay [7] it was 0.105 µM (active); in assay [18], 0.372 µM (active); in assay [13], 0.296 µM (active). For the same compound, the Potency in [14] was 0.0047 µM (active).

As to `CC(C)Oc1cc(Nc2nc(N[C@@H](C)c3ccc(F)cn3)ncc2Cl)[nH]n1`, the Potency in assay [1] was 8.33 µM (active); in [2], 20.9 µM (active); in [5] it was 14.8 µM (active); in assay [7], 16.6 µM (active); in [17] it was 10.5 µM (active); in assay [15], 8.33 µM (active). The Potency is 20.9 µM (active) in assay [9], 7.43 µM (active) in assay [10], 20.9 µM (active) in assay [18] and 20.9 µM (active) in assay [13].

Regarding `Cc1c(-c2cccc3c(CCCOc4cccc5ccccc45)c(C(=O)O)n(Cc4cccnc4)c23)c(COc2ccc(N3CCN([S+](=O)([O-])N(C)C)CC3)cc2)nn1C`, the Potency in [1] was 14.8 µM (active); in assay [17], 20.9 µM (active); in assay [10], 16.6 µM (active); in assay [18] it was 23.5 µM (active); in [11], 20.9 µM (active); in assay [12] it was 20.9 µM (active). Also, the Potency in [14] is 23.5 µM (active). Also, the Potency result in [3], in [5], in assay [6], in assay [7], in assay [8] and in [9] was “inactive” each time.

For `NC(=O)c1ncn([C@@H]2O[C@H](CO)[C@@H](O)[C@@H]2O)n1`, the Potency entry in [1], in assay [2], in assay [6], in [17], in assay [15] and in assay [9] was “inactive” in each case. The Potency result in assay [10], in assay [11], in [12] and in assay [13] was “inactive” in each case.

`C=C1[C@H](n2cnc3c(=O)[nH]c(N)nc32)C[C@H](O)[C@H]1CO`: the Potency is 3.32 µM (active) in assay [1]; 18.7 µM (active) in [3]; 4.69 µM (active) in assay [17]; 11.8 µM (active) in [10]; 11.8 µM (active) in assay [11]; 2.96 µM (active) in assay [12]. Besides, the Potency in assay [14] is 0.418 µM (active). Also, the Potency result in assay [2] and in assay [18] was “inactive” each time.

With `C[C@@H]1CC=CC=CC=CC=C[C@@H](O[C@@H]2O[C@H](C)[C@@H](O)[C@H](N)[C@H]2O)C[C@@H]2O[C@](O)(C[C@@H](O)C[C@@H]3O[C@@H]3C=CC(=O)O1)C[C@H](O)[C@@H]2C(=O)O`, the Potency in assay [1] was 11.8 µM (active); in [4], 4.18 µM (active); in assay [17], 13.2 µM (active); in assay [15], 5.9 µM (active); in assay [10], 18.7 µM (active); in assay [11] it was 16.6 µM (active). Moreover, the Potency in assay [12] is 20.9 µM (active); in assay [14], 10.5 µM (active). Further, the Potency result in [2], in [5], in assay [6], in assay [7] and in [9] was “inactive” throughout.

`CC(C)C[C@H](NC(=O)c1cc2ccccc2s1)C(=O)N1CCN(C(=O)[C@H](CO)NS(=O)(=O)c2ccc(Cl)cc2Cl)CC1`: the Potency in assay [1] is 26.4 µM (active); in assay [2] it was 18.7 µM (active); in assay [15], 20.9 µM (active); in assay [18] it was 18.7 µM (active); in assay [11], 20.9 µM (active); in [12], 26.4 µM (active). In addition, the Potency in assay [14] is 18.7 µM (active). Further, the Potency result in assay [13] is “inactive”.
